From PubChem BioAssay (Tox21)
Several values for one entry are separate records, joined by “and”; a condition that tells them apart may be missing. Equal values may be shown once. Results filed as inconclusive are left out. Where a call stands in place of a potency, no number is given. Some compounds were tested as several samples or in several runs, with calls that do not always agree. Activity calls are given as the source filed them. Unless noted, calls follow the shape of the full dose curve.

molecular target: Nuclear receptor ROR-gamma (Homo sapiens) (UniProt P51449); experiment: qHTS assay to identify small molecule antagonists of the retinoid-related orphan receptor gamma (ROR-gamma) signaling pathway (AID 1159521; active = well fitted inhibition curve with a large enough effect in the repeat runs; also: nearly all actives have a fitted effect of over 50% in size; also: potency is read from the fitted curve at half-maximal effect); conditions: Tet-on RORgamma CHO cells, RORE-luciferase, 16 h; series mostly up to 92.4 µM
Outline: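 CHO cells expressing RORγ under a TET-on promoter, luciferase under RORE control. Dox 1 uM final, 16 h; compounds added 2 h prior. Luminescence decrease measured.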

SMILES	Potency
OC(CCl)CCl	inactive
c1cc(N(CC2CO2)CC2CO2)ccc1OCC1CO1 (stereo not given)	54.5 µM (active) and 61.1 µM (active)
CN(C)CCC=C1c2ccccc2CCc2ccccc21	30.6 µM (active) and inactive
NC=O	inactive
O=CCc1ccccc1	inactive
CCCCOCCOCCOCCO	inactive
CCOCCOCCO	inactive
O=P(O)(O)O	inactive
CCCCNS(=O)(=O)c1ccccc1	inactive
Cc1ccc(C)c(O)c1C	inactive
Cc1[nH]c(=O)c(C#N)cc1-c1ccncc1	inactive
CNCCCC12CCC(c3ccccc31)c1ccccc12	34.4 µM (active) and inactive
Cc1cccc(C(=O)O)c1	inactive
Nc1ncn([C@@H]2O[C@H](CO)[C@@H](O)[C@H]2O)c(=O)n1	1.72 µM (active) and 3.35 µM (active)
OC1CCCCCCCCCCC1	inactive
c1ccncc1	inactive
Nc1ncnc2nc[nH]c12	inactive
CC(C(=O)O)c1cccc(C(=O)c2ccccc2)c1 (stereo not given)	inactive
Cc1c(C(N)=O)cc([N+](=O)[O-])cc1[N+](=O)[O-]	inactive

SMILES	Potency
CC(C)OC=O	inactive
O=[N+]([O-])c1ccc2c(c1)Cc1ccccc1-2	inactive
Cc1c(OCC(F)(F)F)ccnc1CS(=O)c1nc2ccccc2[nH]1 (stereo not given)	inactive
CC(C)OC(=O)C(C)(C)Oc1ccc(C(=O)c2ccc(Cl)cc2)cc1	68.6 µM (active)
c1ccc2c(c1)c1cccc3ccc4cccc2c4c31	inactive
O=Cc1ccccc1O	inactive
C[C@]12CC[C@H]3[C@@H](CCC4=CC(=O)CC[C@@]43C)[C@@H]1CC[C@@H]2C(=O)CO	27.3 µM (active)
O=CCCCC=O	29.6 µM (active) and inactive
COC(C)COC(C)COC(C)CO (stereo not given)	inactive
COC(=O)C1=C(C)NC(C)=C(C(=O)OCCN(C)Cc2ccccc2)C1c1cccc([N+](=O)[O-])c1 (stereo not given)	30.5 µM (active) and 29.8 µM (active)
CC(C)Oc1ccc2c(=O)c(-c3ccccc3)coc2c1	inactive
C=C(C)C(=O)OCCOC(=O)C(=C)C	inactive
Clc1nc(Cl)c(Cl)c(Cl)c1Cl	inactive
O=C(/C=C/C=C/c1ccc2c(c1)OCO2)N1CCCCC1	inactive
C[C@]12CCC(=O)C=C1CC[C@@H]1[C@@H]2C(=O)C[C@@]2(C)[C@H]1CC[C@]2(O)C(=O)CO	inactive
CN1C(C(=O)Nc2ccccn2)=C(O)c2ccccc2S1(=O)=O	inactive
Cc1ccc(C(=O)c2cc(O)c(O)c([N+](=O)[O-])c2)cc1	27.3 µM (active) and 26.6 µM (active)
CC(C)CC(C)(O)C#CC(C)(O)CC(C)C (stereo not given)	inactive
O=c1oc(=O)c2cc3c(=O)oc(=O)c3cc12	inactive

test system: not listed separately; experiment: qHTS assay to identify small molecule agonists of the AP-1 signaling pathway - cell viability counter screen (AID 1159525); conditions: ME-180 AP-1-bla cells viability, ATP luminescence, 5 h; series mostly up to 76.8 µM; also: nearly all actives have a fitted effect of over 55% in size
Outline: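 Each titration point was normalised to DMSO and tetra n-octyl ammonium bromide controls. The read was Cell Titer Glo luminescence after 30 min at RT, following 5 h compound exposure of ME-180 AP-1-bla cells at 37 °C.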

SMILES	Potency
OC(CCl)CCl	inactive
c1cc(N(CC2CO2)CC2CO2)ccc1OCC1CO1 (stereo not given)	inactive
CN(C)CCC=C1c2ccccc2CCc2ccccc21	inactive
NC=O	inactive
O=CCc1ccccc1	inactive
CCCCOCCOCCOCCO	inactive
CCOCCOCCO	inactive
CCC(C)(O)CCCC(C)C (stereo not given)	inactive
O=P(O)(O)O	inactive
CCCCNS(=O)(=O)c1ccccc1	inactive
Cc1ccc(C)c(O)c1C	inactive
Cc1[nH]c(=O)c(C#N)cc1-c1ccncc1	inactive
CNCCCC12CCC(c3ccccc31)c1ccccc12	inactive
Cc1cccc(C(=O)O)c1	inactive
Nc1ncn([C@@H]2O[C@H](CO)[C@@H](O)[C@H]2O)c(=O)n1	inactive
OC1CCCCCCCCCCC1	inactive

SMILES	Potency
c1ccncc1	inactive
CC(C(=O)O)c1cccc(C(=O)c2ccccc2)c1 (stereo not given)	inactive
Cc1c(C(N)=O)cc([N+](=O)[O-])cc1[N+](=O)[O-]	inactive
CC(C)OC=O	inactive
O=[N+]([O-])c1ccc2c(c1)Cc1ccccc1-2	inactive
Cc1c(OCC(F)(F)F)ccnc1CS(=O)c1nc2ccccc2[nH]1 (stereo not given)	inactive
CC(C)OC(=O)C(C)(C)Oc1ccc(C(=O)c2ccc(Cl)cc2)cc1	inactive
O=Cc1ccccc1O	inactive
C[C@]12CC[C@H]3[C@@H](CCC4=CC(=O)CC[C@@]43C)[C@@H]1CC[C@@H]2C(=O)CO	inactive
O=CCCCC=O	inactive
CC(C)Oc1ccc2c(=O)c(-c3ccccc3)coc2c1	inactive
C=C(C)C(=O)OCCOC(=O)C(=C)C	inactive
O=C(/C=C/C=C/c1ccc2c(c1)OCO2)N1CCCCC1	inactive
C[C@]12CCC(=O)C=C1CC[C@@H]1[C@@H]2C(=O)C[C@@]2(C)[C@H]1CC[C@]2(O)C(=O)CO	inactive
Cc1ccc(C(=O)c2cc(O)c(O)c([N+](=O)[O-])c2)cc1	inactive
CC(C)CC(C)(O)C#CC(C)(O)CC(C)C (stereo not given)	inactive

test system: not listed separately; experiment: qHTS assay to identify small molecule agonists of the AP-1 signaling pathway (AID 1159526); conditions: ME-180 (cervical carcinoma) AP-1-bla reporter, beta-lactamase FRET ratio, 5 h; series mostly up to 76.8 µM

SMILES	outcome
OC(CCl)CCl	inactive
c1cc(N(CC2CO2)CC2CO2)ccc1OCC1CO1 (stereo not given)	inactive
NC=O	inactive
O=CCc1ccccc1	inactive
CCCCOCCOCCOCCO	inactive
CCOCCOCCO	inactive
CCC(C)(O)CCCC(C)C (stereo not given)	inactive
O=P(O)(O)O	inactive
CCCCNS(=O)(=O)c1ccccc1	inactive
Cc1ccc(C)c(O)c1C	inactive
Cc1[nH]c(=O)c(C#N)cc1-c1ccncc1	inactive
Cc1cccc(C(=O)O)c1	inactive
Nc1ncn([C@@H]2O[C@H](CO)[C@@H](O)[C@H]2O)c(=O)n1	inactive
c1ccncc1	inactive
Nc1ncnc2nc[nH]c12	inactive
CC(C(=O)O)c1cccc(C(=O)c2ccccc2)c1 (stereo not given)	inactive
Cc1c(C(N)=O)cc([N+](=O)[O-])cc1[N+](=O)[O-]	inactive
CC(C)OC=O	inactive

SMILES	outcome
O=[N+]([O-])c1ccc2c(c1)Cc1ccccc1-2	inactive
Cc1c(OCC(F)(F)F)ccnc1CS(=O)c1nc2ccccc2[nH]1 (stereo not given)	inactive
CC(C)OC(=O)C(C)(C)Oc1ccc(C(=O)c2ccc(Cl)cc2)cc1	inactive
c1ccc2c(c1)c1cccc3ccc4cccc2c4c31	inactive
O=Cc1ccccc1O	inactive
C[C@]12CC[C@H]3[C@@H](CCC4=CC(=O)CC[C@@]43C)[C@@H]1CC[C@@H]2C(=O)CO	inactive
O=CCCCC=O	inactive
COC(C)COC(C)COC(C)CO (stereo not given)	inactive
CC(C)Oc1ccc2c(=O)c(-c3ccccc3)coc2c1	inactive
C=C(C)C(=O)OCCOC(=O)C(=C)C	inactive
Clc1nc(Cl)c(Cl)c(Cl)c1Cl	inactive
O=C(/C=C/C=C/c1ccc2c(c1)OCO2)N1CCCCC1	inactive
C[C@]12CCC(=O)C=C1CC[C@@H]1[C@@H]2C(=O)C[C@@]2(C)[C@H]1CC[C@]2(O)C(=O)CO	inactive
CN1C(C(=O)Nc2ccccn2)=C(O)c2ccccc2S1(=O)=O	inactive
Cc1ccc(C(=O)c2cc(O)c(O)c([N+](=O)[O-])c2)cc1	inactive
CC(C)CC(C)(O)C#CC(C)(O)CC(C)C (stereo not given)	inactive
O=c1oc(=O)c2cc3c(=O)oc(=O)c3cc12	inactive
